# From PubChem BioAssay (NCATS)
# Results filed as inconclusive are left out. A number with no mark means an inactive call. Calls of active or inactive are those of the source. Calls come from the whole dose curve; as a rule, active = well fitted inhibition curve with a large enough effect; inconclusive = small, poorly fitted or top-dose-only effect; inactive = flat fitted curve, though single readings scatter. Non-standard residues stand in square brackets, D forms with d. Residues, ends and D or L forms follow the SMILES beside them. *: point of attachment. Sta = CC(C)C[C@H](N)[C@@H](O)CC(=O)O; Isovaleryl = CC(C)CC(=O)*
# Test: BET inhibitor-based combinations targeting novel dependencies in MECOM-rearranged (r) AML: AML-194 cell line (AID 2202237; note: nearly all actives have a fitted effect of over 40% in size;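 for viability (% of control): plate controls were vehicle wells for no effect and wells without cells for full effect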)
# Conditions: AML-194 (MECOM-r AML) viability, CellTiter-Glo, 48 h; series mostly up to 46 µM; viability (% of control): at the top concentration
# Excerpt: Ecotropic viral insertion site 1 (EVI1) is located on chromosome 3q26.2 as part of the MECOM (MDS and EVI1 complex) locus. Under normal hematopoiesis, EVI1 is a regulator of hematopoietic stem cell maintenance and self-renewal and EVI1 levels decrease as the cells differentiate. In approximately 5-10% of de novo acute myeloid leukemia (AML) EVI1 is aberrantly expressed, including Chromosomal inv(3)(q21;q26.2) or t(3;3)(q21;q26.2) alterations (MECOM-r) that account for about 50% of AML with EVI1 overexpression 31. AMLs with high levels of EVI1 have a poor prognosis and an overall survival time averaging between 10-14 months. EVI1 overexpression confers resistance in leukemia cells, highlighting the need to develop new targeted therapies for EVI1 overexpressing AMLs.
# Here, we performed an unbiased chemical drug screening by evaluating the single agent activity of a collection of 2,480 oncology-focused, approved and investigational drugs (NCATS Mechanism Interrogation Plates, MIPE v5.0) against a panel of seven AML cell lines. These included four MECOM-r cell-lines (AML-191, AML-194, UCSD-AML1 and HNT-34) and three non-MECOM-r AMLs (MV4-11, OCI-AML3 and SET-2). Exploiting the mechanistic redundancy built in the library, we identified target-level sensitivities in MECOM-r AML cells and relative activity as compared to other AML subtypes.
# A collection of 2480 mechanistically annotated dugs (MIPE v5.0) was used to screen four 3q26.2 rearranged AML cell lines and three non-3q26.2 rearranged AML cell lines. This library purposely exploits redundancy by including multiple inhibitors of key onco-targets, while simultaneously encompassing mechanistic diversity, targeting more than 800 distinct mechanisms of action. Briefly, cells were seeded in 5 uL of growth media using a Multidrop Combi dispenser into 1536 well white polystyrene tissue culture treated plates (Corning) at a density of 500cells/well. For each cell-line, for each of the 2480 drugs in MIPE v5.0 library, an 11-point dose curve was generated via a 1536 pin-tool. Plates were incubated for 48 hr at standard incubator conditions, covered by a stainless steel gasketed lid to prevent evaporation. Cell viability was determined by luminescence based, Cell Titer Glo assay (Promega). In detail, 3 uL of Cell Titer Glo were added to each well and plates were incubated at room temperature for 15 min with a stainless-steel lid in place. Luminescence readings were taken using a Viewlux (PerkinElmer) with a 2 s exposure time per plate. Compound dose-response curves were normalized to DMSO and empty well controls on each plate. Quantitative drug activity data from dose-response curves was determined utilizing area Under the Curve (AUC) and Z-transformed AUC (Z-AUC, a mean-centering transformation applied to each individual cell-line screened).
# Potency is the fitted concentration of half-maximal effect.
Compound,viability (% of control) [%],Potency
CC(C(C)N1CC(=O)NC(=O)C1)N1CC(=O)NC(=O)C1 (stereo not given),95.6,–
NCCCC(N)(C(=O)O)C(F)F (stereo not given),111,–
CCCCc1nc2cc(/C=C/C(=O)NO)ccc2n1CCN(CC)CC,–,1.18 µM (active)
Cc1c(NC(=O)c2ccc(C(C)(C)C)cc2)cccc1-c1cn(C)c(=O)c(Nc2ccc(C(=O)N3CCOCC3)cc2)n1,86.9,–
CC(C)CC(=O)N[C@H](C(=O)N[C@H](C(=O)N[C@@H](CC(C)C)[C@@H](O)CC(=O)N[C@@H](C)C(=O)N[C@@H](CC(C)C)[C@@H](O)CC(=O)O)C(C)C)C(C)C (Isovaleryl-VV[Sta]A[Sta]-OH),107,–
COc1ccc(C[C@@H](C)[C@@H](C)Cc2ccc(OC)c(OC)c2)cc1OC,92.6,–
COc1cc2c(cc1OCCCN1CCCC1)N=C(N)C21CCC1,125,–
Cc1cc(Nc2ncc(Cl)c(Nc3ccccc3S(=O)(=O)C(C)C)n2)c(OC(C)C)cc1C1CCNCC1,–,9.34 µM (active)
CC1=C(/C=C/C(C)=C/C=C/C(C)=C/C(=O)O)C(C)(C)CCC1,92.1,–
CCCNC(=O)Nc1ccc(Oc2ncnc3cc(OC)c(OC)cc23)cc1Cl,102,–
COc1c2occc2cc2ccc(=O)oc12,98.7,–
O=C1CCc2cc(OCCCCc3nnnn3C3CCCCC3)ccc2N1,93.1,–
O=C(Nc1c(Cl)cncc1Cl)c1ccc(OC(F)F)c(OCC2CC2)c1,100,–
CN(C)C(=O)c1cc2cnc(Nc3ccc(N4CCNCC4)cn3)nc2n1C1CCCC1,75.4,–
COCCOc1ccc(N2CCN(CCn3ncc4c3nc(N)n3nc(-c5ccco5)nc43)CC2)cc1,109,–
C#Cc1cccc(Nc2ncnc3cc(OC)c(OCCCCCCC(=O)NO)cc23)c1,–,2.09 µM (active)
C#CC[C@H](c1nc2cc(Cl)ccc2c(=O)n1Nc1ccccc1)N(CCCN)C(=O)c1cccc(Cl)c1F,–,3.32 µM (active)
COc1ccc(C2CC(c3ccccc3)=NN2c2ccc(S(N)(=O)=O)cc2)cc1 (stereo not given),106,–
CCOC(=O)c1ncn2c1CN(C)C(=O)c1cc(F)ccc1-2,88.8,–
Cn1cnc2c1c(=O)[nH]c(=O)n2C,103,–

Compound,viability (% of control) [%],Potency
COc1ccc(CNC(=O)Nc2ncc([N+](=O)[O-])s2)cc1,–,26.3 µM (active)
O=C(/C=C/N1C[C@H]2C[C@@H]1CN2c1ccccn1)c1ccccc1O,95.3,–
CN(C)C/C=C/C(=O)Nc1cccc(C(=O)Nc2cccc(Nc3ncc(Cl)c(-c4c[nH]c5ccccc45)n3)c2)c1,–,0.525 µM (active)
CC(C)c1ccccc1Cc1cc(C(=O)Nc2ccc(S(=O)(=O)c3ccccc3C(C)(C)C)cc2)c(O)c(O)c1O,–,10.5 µM (active)
COc1cc2nccc(Oc3ccc(NC(=O)Nc4cc(C)on4)c(Cl)c3)c2cc1OC,–,6.61 µM (active)
Cc1c(-c2ccnn2C)cc(C(=O)NCc2ccc(S(C)(=O)=O)cn2)c(=O)n1-c1cccc(C(F)(F)F)c1,85.5,–
N#Cc1cc(NC(=O)Nc2nnc(-c3ccncc3)s2)ccc1-c1cn[nH]c1,111,–
COc1ccc2nc3cc(Cl)ccc3c(Nc3cc(CN4CCCC4)c(O)c(CN4CCCC4)c3)c2n1,–,10.5 µM (active)
COc1cc2ncnc(Oc3cccc(NC(=O)Nc4cc(C(C)(C)C(F)(F)F)on4)c3)c2cc1OC,92.2,–
Cc1c(OCC(F)(F)F)ccnc1CS(=O)c1nc2ccccc2[nH]1 (stereo not given),107,–
O=c1c(O)c(-c2ccc(O)cc2)oc2cc(O)cc(O)c12,91.1,–
c1nc2nc(Nc3ccc(N4CCOCC4)cc3)nc(NC3CCCCC3)c2[nH]1,–,2.63 µM (active)
CCCS(=O)(=O)Nc1ccc(F)c(C(=O)c2c[nH]c3ncc(Cl)cc23)c1F,80.4,–
CNCCCC12CCC(c3ccccc31)c1ccccc12,–,26.3 µM (active)
CCc1c2c(nc3ccc(OC(=O)N4CCC(N5CCCCC5)CC4)cc13)-c1cc3c(c(=O)n1C2)COC(=O)[C@]3(O)CC,–,0.332 µM (active)
O=C1NC(O)CCN1[C@@H]1O[C@H](CO)[C@H](O)[C@H]1O (stereo not given in full),113,–
O=C(O)Cn1nnc(-c2cc(N3CCC(Oc4cc(F)ccc4Br)CC3)no2)n1,103,–
COc1ccc(C=Cc2cc(OC)c(OC)c(OC)c2)cc1NC(=O)[C@H](N)CO,–,0.296 µM (active)
CC(C)S(=O)(=O)c1ccc2nccc(Nc3ccc4scnc4c3)c2c1,81.6,–
CNc1nc(Nc2cnn([C@H]3CCN(C4COC4)C[C@@H]3F)c2Cl)ncc1C(F)(F)F,90,–
